ALDH1A1 block: qHTS Assay for Inhibitors of Aldehyde Dehydrogenase 1 (ALDH1A1) | Purified ALDH1A1, NADH fluorescence, propionaldehyde substrate | Potency, µM (doses to about 75.3 µM), inactives show top-dose activity, negative = inhibition, hits mostly inhibitors | 220,000 tested, 7.3% active | AID 1030, 2008; active = well fitted inhibition curve with a large enough effect, not every such curve was filed as active; inconclusive = small, poorly fitted or top-dose-only effect, or another doubt; inactive = no such curve, though single readings can be large or run the other way;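 also: potency is read from the fitted curve at half-maximal effect; plate controls were no enzyme wells and a reference inhibitor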
GLA spleen mod: qHTS Assay for Inhibitors and Activators of Human alpha-Galactosidase From Spleen Homogenate; Alpha-galactosidase A (Homo sapiens), P06280; AID 2107, 2009; Potency, µM (highest dose often 80 µM), inactives show at the highest dose activity change, negative = inhibition, actives largely listed as inhibitors; 240,000 tested, 0.008% active; human spleen homogenate, 4MU-alpha-Gal fluorescence, 40 min;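 also: potency is read from the fitted curve at half-maximal effect; 0% = enzyme with vehicle and -100% = no enzyme basal signal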
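Human spleen homogenate (1 ug) was the enzyme source, with 4-methylumbelliferyl-alpha-D-galactopyranoside (1 mM final) in pH 5.0 citrate buffer with 0.01% Tween-20. Compounds were titrated; after 40 min at 37C, NaOH/glycine stop, 4-MU fluorescence read; AC50 from Hill fits.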
HPGD block: qHTS Assay for Inhibitors of HPGD (15-Hydroxyprostaglandin Dehydrogenase) | 15-hydroxyprostaglandin dehydrogenase [NAD(+)] (Homo sapiens), P15428 | purified HPGD, NADH fluorescence kinetic, PGE2 substrate | Potency, µM, for the others: top-dose activity change, negative = inhibition, hits mostly inhibitors | 150,000 tested, 4.3% active | AID 894, 2007; active = well fitted inhibition curve with a large enough effect, not every such curve was filed as active; inconclusive = small, poorly fitted or top-dose-only effect, or another doubt; inactive = no such curve, though single readings can be large or run the other way; also: potency is read from the fitted curve at half-maximal effect
Target sequence (P15428 whole entry, looked up): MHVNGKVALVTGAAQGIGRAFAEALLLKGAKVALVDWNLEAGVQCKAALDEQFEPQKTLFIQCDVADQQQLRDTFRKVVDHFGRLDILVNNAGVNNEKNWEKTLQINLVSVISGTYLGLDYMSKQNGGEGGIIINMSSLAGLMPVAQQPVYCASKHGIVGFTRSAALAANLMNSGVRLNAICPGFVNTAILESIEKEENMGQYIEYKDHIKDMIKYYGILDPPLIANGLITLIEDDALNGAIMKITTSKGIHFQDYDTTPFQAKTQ
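NADH formation kinetics: reaction with 30 uM PGE2 and 1 mM NAD+ (final), 20 nM enzyme, Tris-HCl pH 8 with Tween 20, after 15 min compound preincubation at room temperature. Fluorescence change, last versus first of five reads.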
PNC inhibitor: High Content Assay for Compounds that inhibit the Assembly of the Perinucleolar Compartment; PC3M PTB-GFP, PNC prevalence imaging, 16 h; active compounds read low; AID 2417, 2010; activity change (PNC), negative = inhibition, % at 10 µM; 140,000 tested, 3.1% active;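 active = readout at or below -70, meaning at least 70% loss of cells showing the perinucleolar compartment, a nuclear body marking cancer cells; inconclusive = readout between -30 and a set limit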;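 also: plate controls were DMSO wells for no effect and camptothecin positive control wells for full effect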
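PC3M cells stably expressing PTB-GFP, 750–1000 cells/well, treated 16 h at 37 °C with compound (23 nl of library stock), in duplicate. After paraformaldehyde fixation and Hoechst stain, imaged at 20x; PNC prevalence scored by image analysis.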
ALOX12 inhib: qHTS Assay for Inhibitors of 12-hLO (12-human lipoxygenase) | Polyunsaturated fatty acid lipoxygenase ALOX12 (Homo sapiens), P18054 | purified 12-hLO, xylenol orange hydroperoxide absorbance | Potency, µM (doses to about 57.1 µM), for inactives: top-dose activity change, negative = inhibition, actives largely listed as inhibitors | 150,000 tested, 0.12% active | AID 1452, 2008; also: potency is read from the fitted curve at half-maximal effect; nearly all actives have a fitted effect of over 55% in size
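Purified human 12hLO (150 nM), preincubated 15 min with compound, then 40 uM arachidonic acid for 30 min, room temperature, Hepes pH 7.0 with 0.01% Triton X-100. Hydroperoxide detected by ferrous iron/xylenol orange; 573/405 nm absorbance ratio gives reaction progress.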
GLA inh pH 4.5: qHTS Assay for Inhibitors of Human alpha-Galactosidase at pH 4.5; Alpha-galactosidase A (Homo sapiens), P06280; purified enzyme, 4-MU-alpha-Gal fluorescence, pH 4.5; activity change, negative = inhibition, % at 105 µM; 230,000 tested, under 10 active;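 also: 0% = full activity with enzyme and -100% = basal without enzyme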
Target sequence (P06280 whole entry, looked up): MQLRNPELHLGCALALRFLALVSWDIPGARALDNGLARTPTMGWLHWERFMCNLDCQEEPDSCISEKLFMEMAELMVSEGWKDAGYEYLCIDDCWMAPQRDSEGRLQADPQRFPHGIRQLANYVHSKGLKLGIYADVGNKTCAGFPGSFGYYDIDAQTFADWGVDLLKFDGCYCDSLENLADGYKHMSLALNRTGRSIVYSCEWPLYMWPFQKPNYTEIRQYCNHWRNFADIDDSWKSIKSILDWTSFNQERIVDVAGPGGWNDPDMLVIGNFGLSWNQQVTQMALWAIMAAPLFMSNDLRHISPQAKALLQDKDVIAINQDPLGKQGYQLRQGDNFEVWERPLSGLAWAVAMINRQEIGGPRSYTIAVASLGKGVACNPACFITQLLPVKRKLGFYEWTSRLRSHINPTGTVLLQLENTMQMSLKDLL
* marks the source's active call; other numbers are inactive results; ? = inconclusive; / = no result shown; ! = not confirmed by another sample; [ ] = dose if it differs, or a comment. An excerpt weighted towards active compounds, which were near 10% of everything screened. Unless noted, calls follow the shape of the dose curve; as a rule, active = well fitted curve in the direction sought with a large enough effect; inconclusive = small, poorly fitted or top-dose-only effect, or another doubt; inactive = no such curve, though single readings can be large; an effect the other way counts as inactive or inconclusive. Unless noted, % is scaled to controls: 0 for no effect and ±100 for the full control effect.

SMILES | ALDH1A1 block | GLA spleen mod | HPGD block | PNC inhibitor | ALOX12 inhib | GLA inh pH 4.5
COc1cc(S(=O)(=O)N(Cc2ccc(C)cc2)Cc2ccco2)ccc1-n1cnnn1 | 12.6µM* | -4.2% | -9.5% | 16.5 | -5.4% | -6.7
CCOC(=O)N1CCN(C(=O)CSCc2nc(-c3ccccc3C)oc2C)CC1 | ? | 9.5% | -10.6% | -28.7 | 1.1% | -2.1
COCc1ccc([C@@H]2C[C@H]3CN(Cc4ccccc4C)C(=O)[C@]34CCCN24)o1 | 20µM* | -3.6% | / | / | / | 1.3
CC(CCc1ccco1)NC(=O)Cn1ncc2c1-c1ccccc1OC2 (stereo not given) | 17.8µM* | 3.4% | -16.9% | -10.7 | -10.7% | -0.3
COc1cc(OC)nc(Oc2ccccc2C(=O)Oc2ccc(F)cc2Cl)n1 | -1.0% | -0.3% | -8.8% | -15.6 | -1.9% | -15.0
CCN(CC)c1ccc(CN(C(=O)c2ccco2)C2CCS(=O)(=O)C2)cc1 (stereo not given) | 22.4µM* | -4.7% | -4.6% | ? | -0.6% | -9.0
Cn1ncc(Cl)c1C(=O)NC(=S)Nc1sc2c(c1C#N)CCCCC2 | ? | -2.9% | 25.1µM* | 84.8 | -1.6% | 6.5
CC(=O)OCCCNc1cc(SCc2ccco2)c2nonc2c1[N+](=O)[O-] | 7.94µM* | 1.0% | 7.94µM* | 32.3 | -9.6% | -2.4
O=C(O)CCCCCn1c(O)c(C=C2N=c3ccccc3=N2)sc1=S | -15.0% | -2.0% | ? | ? | -1.3% | -6.8
COc1ccc(CNc2ccc(C)c(C)c2)c(OC)c1OC | 12.6µM* | -3.0% | / | / | / | -2.1
COc1ccccc1/C=C/C=N/N1CCN(Cc2ccc(Cl)cc2)CC1 | 17.8µM* | -22.6% | -24.6% | 20.8 | -20.1% | -8.9
CNS(=O)(=O)/C=C/c1ccccc1 | 13.4% | -4.1% | / | / | / | 12.2
Cc1ccc(NC(=O)CN2C(=O)/C(=C3\SC(=S)N(C4CCS(=O)(=O)C4)C3=O)c3ccccc32)cc1 (stereo not given) | 1.41µM* | -5.6% | -7.0% | 44.7 | -0.9% | 4.5
O=C(c1ccc2c(c1)OCO2)C1CCCN(C(=O)Nc2ccc(F)cc2F)C1 (stereo not given) | -3.5% | 7.1% | / | / | / | 0.6
C=CCOC(=O)N[C@H](/C(C(=O)OC)=C(\C)NCc1ccccc1)c1ccc2c(c1)OCO2 | 1.2% | 17.9% | -8.2% | / | / | 5.9
Cc1ccc(O)c(C(=O)c2cnn(C(=O)Cc3csc(C)n3)c2)c1 | 1.12µM* | 2.7% | -11.6% | 8.3 | -19.7% | 1.8
COc1ccccc1OCC(=O)n1cc(C(=O)c2cc(Cl)cc(Cl)c2O)cn1 | -1.1% | -5.2% | 17.8µM* | ? | 5.9% | -0.8
CC(C)=CCC/C(C)=C/CO/N=C1/C[C@@H](O)[C@@H](O)[C@@H]2[C@@H]3C(=O)N(Cc4ccccc4)C(=O)[C@H]3CC[C@H]12 | 1.5%[13.5 µM] | 5.3%[17.5 µM] | / | / | / | /
FC(F)(F)c1ccccc1-c1cncnc1NCc1cccs1 | ? | 17.9% | / | / | / | /
COC(=O)c1ccc(NC(=O)c2cc(-c3ccccn3)nc3ccccc23)cc1 | 1.0% | -7.3% | / | / | / | 5.2
CC(=O)OC(C(=O)c1ccccc1)c1ccccc1 (stereo not given) | 22.4µM* | -13.8% | -14.7% | / | -3.8% | /
O=C(NCCc1csc(-c2cccnc2)n1)c1ccc(Br)o1 | 22.4µM* | 6.1% | ? | 0.8 | 2.1% | 0.8
CC1Cc2nc(SCC(=O)N3CCN(c4ccccc4)CC3)n(CCc3ccccc3)c(=O)c2S1 (stereo not given) | -8.3% | 2.0% | -10.9% | ? | -1.6% | -11.5
CCN1C(C)=C(C(=O)OC(C)C)C(c2ccccc2Cl)C(C(=O)O)=C1C(=O)O (stereo not given) | / | -17.3% | / | / | / | /
CCCCC/C=C\C/C=C\C/C=C\CCCCCCC(=O)NCCCC(=O)O | -1.9% | -3.2% | 2.7% | / | 3.1% | -2.6
SMILES | ALDH1A1 block | GLA spleen mod | HPGD block | PNC inhibitor | ALOX12 inhib | GLA inh pH 4.5
O=C(CN1CCOCCOCCOCC1)Nc1ccccc1 | ? | 3.1% | -4.8% | 15.4 | -5.9% | 13.5
CCCCn1c(SCC(=O)NCc2ccco2)nc2cc(S(N)(=O)=O)ccc21 | 14.1µM* | 11.1% | ? | 27.1 | -9.1% | 9.9
CCNS(=O)(=O)c1ccc(NC(=S)NCc2ccco2)cc1 | 22.4µM* | 6.9% | -16.9% | 1.4 | -0.8% | 3.0
Nc1ncnc2c1nc(Br)n2[C@@H]1O[C@H]2COP(=O)(O)O[C@@H]2[C@@H]1O | -0.4% | -3.9% | / | / | / | /
COc1ccc(-c2cc(-c3cc(C)ccc3O)[nH]n2)cc1 | 0.9% | 4.3% | / | / | / | -10.1
Cc1ccc2[nH]c3c(=O)n(N)c(=O)[nH]c3c2c1 | ? | ? | / | / | / | 4.0
C1=Nc2c(NCc3ccccc3)ncnc2Oc2ccccc21 | -12.3% | -13.1% | 25.1µM* | 15.9 | 2.2% | -10.4
COC(=O)c1ccc(COc2cccc(C)c2C)cc1 | 5.9% | -4.5% | / | / | / | 1.1
CCOC(=O)CCCc1sc(N)nc1-c1[nH]c(=O)[nH]c1C | 12.6µM* | 0.8% | 31.6µM* | 14.5 | -8.7% | -1.3
Cc1cc(C)n2nc(SCC(=O)N(C)c3c(N)n(Cc4ccccc4)c(=O)[nH]c3=O)nc2n1 | -2.7% | -3.2% | / | / | / | 1.9
Cc1ccc(NC(=O)C(C)Sc2nc(=O)cc(N)n2-c2ccccc2)cc1 (stereo not given) | 11.2µM* | -4.4% | -15.5% | -20.6 | -19.5% | 1.5
Cc1ccc(C)c(S(=O)(=O)Nc2ccc(C(N)=O)cc2)c1 | ? | 11.5% | / | / | / | 1.5
Cn1c(SCC(=O)Nc2cccc(F)c2)nc2c([nH]c3ccccc32)c1=O | -1.6% | 8.6% | / | / | / | 7.4
CCOC(=O)c1c(NC(=O)OC)sc(C(=O)N(CC)CC)c1C | ? | 8.9% | 28.2µM* | 0.6 | -5.9% | -2.9
CCCCC/C=C\C/C=C\CCCCCCCC(=O)O | 17.8µM*! | -2.0% | 8.91µM*! | / | -4.0% | -5.3
O=C(O)[C@@H]1[C@@H]2O[C@H]([C@@H](Br)[C@H]2Br)[C@H]1C(=O)O | -2.1%[13.5 µM] | / | -16.0% | / | 5.9%[11.4 µM] | /

Screens from PubChem.
